Measurements from PubChem BioAssay AID651642 (Sanford-Burnham Center for Chemical Genomics, 2012).
Calls of active or inactive are those of the source.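 Rule for the calls: active = average half-effect concentration of 10 µM or less in every one of the four cell panels; inactive = the rest.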

These molecules were tested on H9c2 (assay: cardiomyocyte survival under oxidative or metabolic stress – cell-based, panel, H9c2 and HL-1, H2O2, 2-deoxyglucose, ATP luminescence, SAR follow-up (AID 651642)). Conditions: H9c2/HL-1 cardiomyocyte H2O2 oxidative damage, mean of runs, with H2O2.

Compound	outcome
CCOC(=O)c1cccc(NC(=O)c2cc(-c3cc(OC)c(OC)c(OC)c3)nc3ccc(Br)cc23)c1	inactive
CCOC(=O)c1cccc(NC(=O)c2cc(-c3cc(OC)c(OC)c(OC)c3)nc3c(Cl)cccc23)c1	inactive
COc1ccc(NC(=O)CNC(=O)c2cc(-c3cc(OC)c(OC)c(OC)c3)nc3ccccc23)cc1	inactive
COc1ccc2c(c1OC)C(=O)N1c3ccccc3C(=O)N(Cc3c(Cl)cccc3Cl)C21 (centres undefined)	inactive
COc1ccc2c(c1OC)C(=O)N1c3ccccc3C(=O)N(Cc3ccccc3C)C21 (centres undefined)	inactive
COc1cc(-c2cc(C(=O)Nc3cccc(C(=O)N4CCOCC4)c3)c3ccccc3n2)cc(OC)c1OC	active
CCOC(=O)c1ccccc1NC(=O)c1cc(-c2cc(OC)c(OC)c(OC)c2)nc2ccccc12	inactive
COc1ccccc1CN1C(=O)c2ccccc2N2C(=O)c3c(ccc(OC)c3OC)C12 (centres undefined)	inactive
COc1cc(-c2cc(C(=O)Nc3cccc(C(C)=O)c3)c3cc(C)ccc3n2)cc(OC)c1OC	active
COc1cc(-c2cc(C(=O)Nc3cccc(C(N)=O)c3)c3ccccc3n2)cc(OC)c1OC	active
COc1cc(-c2cc(C(=O)Nc3cccc(C(=O)NCc4ccccc4)c3)c3ccccc3n2)cc(OC)c1OC	active
COC(=O)CNC(=O)c1cc(-c2cc(OC)c(OC)c(OC)c2)nc2ccccc12	inactive
COc1ccc2c(c1OC)C(=O)N1c3ccccc3C(=O)N(Cc3ccccc3Br)C21 (centres undefined)	inactive
COc1ccc2c(c1OC)C(=O)N1c3ccccc3C(=O)N(Cc3ccccc3)C21 (centres undefined)	inactive
